Assay outcomes deposited in PubChem BioAssay by National Center for Advancing Translational Sciences (NCATS).
ELG1 genotox: induces genotoxicity in HEK293T cells with luciferase-tagged ELG1; HEK293T ELG1-luciferase reporter, luminescence, 16 h; Potency, µM (top dose mostly 46 µM), most hits filed as activators; 1.3% of 330,000 active; AID 504466; note: nearly all actives have a fitted effect of over 60% in size
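Screening used a luciferase reporter fused to human ELG1 in HEK293T cells. Luminescence was read on a CCD plate imager after 16 hr exposure and 30 min ONE-Glo incubation.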
Luc counter: blocks Kinase-Glo luciferase, a counter-screen artifact; Kinase-Glo luciferase, ATP luminescence, 8 min; Q27757; 0.28% of 200,000 active; Potency, µM (highest dose often 38.3 µM), hits mostly inhibitors; note: nearly all actives have a fitted effect of over 60% in size
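Compounds were added to a substrate mix at pH 7.2 (50 mM imidazole, 10 uM ATP, within the enzyme's linear range), followed by Kinase-Glo detection reagent; luminescence was measured after 8 minutes at ambient temperature.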
SMN2 splice up: enhancers of SMN2 splice variant expression; HEK293 SMN2-luciferase splicing reporter, luminescence, 30-36 h; Potency, µM (top dose mostly 46.1 µM), actives largely listed as activators; 2.8% of 210,000 active; note: nearly all actives have a fitted effect of over 55% in size
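HEK293 cells carry an SMN2 minigene-luciferase reporter in which exon 7 inclusion puts luciferase in frame. Cells were seeded at 2000 cells/well, attached for 10-12 hours, then exposed to compounds for 30-36 hours at 37C before ONE-Glo luminescence.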
NPC1 promoter act: activates the NPC1 promoter; 2.4% of 320,000 active; Huh7 NPC1 promoter luciferase reporter, 24 h; Potency, µM (top dose mostly 9.22 µM), usual class: activators; AID 485313; note: nearly all actives have a fitted effect of over 60% in size
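Luciferase expression driven by the NPC1 promoter was measured in stably transfected Huh7 cells after a 24 h compound incubation, using a luciferase reagent and a luminescence read.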
Rab9 promoter act: Rab9 promoter activation | Potency, µM (doses to about 9.22 µM), usual class: activators | Huh7 Rab9 promoter-luciferase reporter, luminescence, 24 h | 2.8% of 320,000 active; note: nearly all actives have a fitted effect of over 60% in size
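Huh7 reporter line, Rab9 promoter upstream of luciferase. Compound exposure 24 h at 37 °C in reduced-serum medium with 10% FBS. Read-out: luminescence.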
FLuc modulator: inhibits or activates purified firefly luciferase, miR-21 counter-screen. P08659. AID 588342. purified FLuc, Km substrates, luminescence inhibition. Potency, µM (highest dose often 57.5 µM), most hits filed as inhibitors. 6.9% of 360,000 active; note: nearly all actives have a fitted effect of over 55% in size
Target sequence (P08659 whole entry, looked up): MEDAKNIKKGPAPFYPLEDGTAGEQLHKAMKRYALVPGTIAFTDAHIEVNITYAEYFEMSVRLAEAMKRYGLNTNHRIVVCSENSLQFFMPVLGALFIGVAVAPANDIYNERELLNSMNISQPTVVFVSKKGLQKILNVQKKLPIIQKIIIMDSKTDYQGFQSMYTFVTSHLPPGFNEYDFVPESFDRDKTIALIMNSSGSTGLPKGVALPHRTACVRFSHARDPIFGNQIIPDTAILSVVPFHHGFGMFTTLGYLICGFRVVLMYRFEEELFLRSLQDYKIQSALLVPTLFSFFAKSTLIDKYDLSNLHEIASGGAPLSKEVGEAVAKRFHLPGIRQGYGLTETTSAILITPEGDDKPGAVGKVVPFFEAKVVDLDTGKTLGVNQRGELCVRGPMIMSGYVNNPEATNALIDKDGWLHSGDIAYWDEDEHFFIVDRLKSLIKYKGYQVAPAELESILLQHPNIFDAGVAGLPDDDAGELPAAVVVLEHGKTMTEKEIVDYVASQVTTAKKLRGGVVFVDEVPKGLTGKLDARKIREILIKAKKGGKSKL
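Biochemical qHTS of compounds, final roughly 60 µM downward over six points, against 10 nM purified firefly luciferase using Km concentrations of substrates (10 uM D-luciferin, 10 uM ATP) in Tris acetate pH 7.5 buffer; luminescence output.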
A number is an active result; i = inactive; ? = inconclusive; nt = not tested or not shown; [ ] = remark or other dose. This is a sample that favours compounds with a hit; in the whole collection about 7.3% have one here. Calls come from the whole dose curve; as a rule, active = well fitted curve in the direction sought with a large enough effect; inconclusive = small, poorly fitted or top-dose-only effect, or another doubt; inactive = no such curve, though single readings can be large; an effect the other way counts as inactive or inconclusive.

SMILES | ELG1 genotox | Luc counter | SMN2 splice up | NPC1 promoter act | Rab9 promoter act | FLuc modulator
CCN1CCc2nc3sc(C(=O)c4ccccc4)c(N)c3cc2C1 | nt | nt | i | nt | nt | 9.5µM
CC(C)OC(=O)CC(=O)CSc1nc2c(cc1C#N)CCCCC2 | 14.6µM | i | ? | i | ? | 7.57µM
Cc1cc(NC(=O)c2ccccc2)ccc1NC(=O)c1ccccc1Cl | i | nt | nt | i | i | ?
O=S(=O)(Nc1cccc(F)c1)c1ccc2[nH]c3c(c2c1)CCCCC3 | nt | nt | nt | nt | nt | i
CCOc1ccc(N2C(=O)CC(NC3CCN(C(=O)c4cccs4)CC3)C2=O)cc1 (stereo unspecified) | i | nt | nt | i | i | i
O=C(CNS(=O)(=O)c1ccc(F)cc1)N1CCOCC1 | i | nt | nt | i | i | i
CCCOc1ccc(C(=O)CCC(=O)OCC(=O)Nc2cccc(S(N)(=O)=O)c2)cc1 | i | nt | nt | i | i | 11µM
Cc1cc(C(=O)COC(=O)C2=NNC(=O)CC2)c(C)n1-c1ccc(OC(F)F)cc1 | i | i | i | i | i | i
CCN(CC)CCN(C(=O)c1ccc(S(=O)(=O)N(C)C2CCCCC2)cc1)c1nc2ccc(OC)cc2s1 | i | nt | nt | i | i | i
COc1cccc(C(=O)/C=C/Nc2ccc(S(=O)(=O)Nc3ncccn3)cc2)c1 | i | i | i | i | i | ?
COc1cccc(CNC(=O)Cn2nc(-c3ccc(Cl)cc3)ccc2=O)c1 | i | i | i | i | i | i
C=CCNC(=O)c1ccccc1NC(=O)COc1ccccc1 | i | i | i | i | i | i
Cc1ccc(S(=O)(=O)N/N=C/c2cnn(C)c2C)cc1 | i | i | i | i | i | i
COc1ccc(-c2cc(C(=O)Nc3ccc4c(c3)OCO4)no2)cc1 | i | nt | i | i | i | i
Cc1cc(C(=O)N/N=C/c2cccn2C)no1 | i | i | i | i | i | ?
CCCC(=O)c1ccc(N2CCCC2)c(F)c1 | ? | i | i | i | ? | 15µM
Nc1ncnc2c1ncn2C1OC(COP(=O)(O)O)C(O)C1O (stereo unspecified) | i | 2µM | ? | i | i | i
COc1cccc(/C=N/NC(=S)Nc2cccc(C(=O)O)c2)c1O | i | i | 16µM | i | i | 0.19µM
Cc1ccc(CNC(=O)Cc2ccc(-n3c(=O)[nH]c4ccsc4c3=O)cc2)cc1 | i | i | i | i | i | ?
CC(=O)n1nc(-c2ccc(C)cc2)nc1NCc1ccco1 | ? | i | ? | 2.51µM | 3.55µM | i
CC1=CC(C)(C)Nc2ccc(OC(=O)c3ccco3)cc21 | i | i | i | i | i | 21.3µM
CC1(C)N([O-])c2cc([N+](=O)[O-])ccc2[N+]1=O | i | nt | nt | i | i | 11µM
CCCCCCc1cc2cc(C(=O)NC)c(=N)oc2cc1O | i | i | i | i | i | i
CCNC(=O)COc1ccc(-c2ccccc2)cc1 | ? | i | ? | ? | ? | 19µM
O=C(CCl)Nc1ccc2c(c1)OCO2 | i | i | i | i | i | i
SMILES | ELG1 genotox | Luc counter | SMN2 splice up | NPC1 promoter act | Rab9 promoter act | FLuc modulator
COc1cccc(NC(=O)CSc2nc3c(oc4ccccc43)c(=O)[nH]2)c1 | i | i | i | i | i | 3.8µM
Cn1c(=O)c2c(-c3ccccc3)n(CCCO)cc2n(C)c1=O | nt | nt | nt | nt | nt | i
c1coc(-c2nnc(-c3ccc4c(c3)OCO4)o2)c1 | 8.2µM | i | 18µM | 2µM | ? | 6.7µM
O=C(/C=C/C=C/c1ccc2c(c1)OCO2)N1CCCCC1 | 11.6µM | i | 14.1µM | 2.51µM | 2.51µM | 8.49µM
O=C1OCCC1Sc1nnnn1-c1ccc(Cl)cc1 (stereo unspecified) | i | nt | nt | i | i | 11µM
COc1cc(C(=O)N/N=C(\c2ccccc2)c2ccccn2)cc(OC)c1OC | ? | i | i | i | i | i
O=C(NC12CC3CC(CC(C3)C1)C2)c1ccc(-c2ccccc2Cl)o1 | ? | i | i | 1.1µM | 2µM | 1.9µM
CN(CC(=O)Nc1ccccc1Cl)C(=O)CSc1nncs1 | i | nt | nt | i | i | i
COC(=O)c1nn(-c2ccccc2)nc1-c1nn(-c2ccccc2)nc1C(=O)OC | ? | i | i | i | i | 2.4µM
Cc1cc(NC(=O)/C=C/c2ccccc2)no1 | ? | i | ? | ? | 2.8µM | 12µM
COc1ccccc1-c1cc(C(=O)N2CCOCC2)no1 | 2.91µM | nt | nt | ? | 2.24µM | 13.5µM
COCc1cc(C)nc2sc(C(=O)Nc3ccccc3OC)c(N)c12 | i | nt | nt | i | i | 17µM
O=C(CCSc1nnc(-c2ccccc2)o1)N1CCOCC1 | i | i | ? | i | i | ?
COc1cccc(-c2nc3ccccc3c(=O)o2)c1 | ? | i | i | i | i | 4.8µM
Cc1cc(C(=O)COC(=O)c2ccc(O)cc2)c(C)n1CC1COc2ccccc2O1 (stereo unspecified) | i | i | i | i | i | i
COc1ccc(C(=O)Oc2ccc3ccc(=O)oc3c2)cc1OC | i | nt | nt | i | i | i
CC1CCC(NC(=O)c2ccc(NC(=O)CC3SC(N4CCCC4)=NC3=O)cc2)CC1 (stereo unspecified) | i | nt | nt | 2.51µM | 2.24µM | ?
Cc1ccccc1OCC1CO1 (stereo unspecified) | nt | nt | i | nt | nt | nt
Cc1cccc(/C=C/C(=O)c2ccc(N3CCOCC3)cc2)c1 | i | i | i | i | i | 21µM
c1ccc(-c2nnc(-c3ccccn3)s2)nc1 | ? | nt | nt | 0.1µM | 0.089µM | 1.3µM
Cc1nn(-c2ccccc2)c(N)c1N=Nc1cccc(S(=O)(=O)N2CCOCC2)c1 | i | nt | nt | i | i | ?
Cc1ccc(-c2cc(C(=O)Nc3nccs3)c3ccccc3n2)o1 | i | i | i | i | i | 11µM
N#Cc1cnc2cc(-c3ccccc3)nn2c1N | i | nt | nt | ? | ? | ?
Cc1ccc(NC(=O)c2cccc(NC(=O)/C=C/c3ccco3)c2)cc1C | i | i | 18µM | ? | 3.2µM | 1.9µM
Cc1ccc(-c2cc(C(=O)N3CCCC(C(F)(F)F)C3)c3ccccc3n2)o1 (stereo unspecified) | i | nt | nt | i | i | 12µM
Cc1cccc(S(=O)(=O)C(C#N)c2nc3ccccc3nc2N2CCCC2)c1 (stereo unspecified) | i | i | i | i | i | i
CCS(=O)(=O)c1ccc2oc(Nc3ccccc3C)nc2c1 | ? | ? | ? | 3.5µM | 3.5µM | 13µM
COc1ccc(CNC(=O)C(=O)NCC2OCCN2S(=O)(=O)c2ccc(C)cc2)cc1 (stereo unspecified) | i | nt | nt | i | i | i
CCOC(=O)CNC(=O)c1ccc(C)cc1 | i | i | i | i | i | 13µM
Cc1cc(-c2ccccc2)n(-c2ccccc2)n1 | ? | nt | nt | ? | ? | 15µM
